Binding signal data for one sequence are collected here from publication PMC7862700, “An all-to-all approach to the identification of sequence-specific readers for epigenetic DNA modifications on cytosine”.

Holding throughout (test): DAPPL (digital affinity profiling via proximity ligation, sequencing); 10 mM Tris-HCl pH 7.5, 50 mM NaCl, 1 mM DTT, 4% glycerol, room temperature, 30 min; GST-TFs on glutathione beads, 16-mer random dsDNA library, 0.1% formaldehyde crosslink after washing; high values mean tight binding
One experiment has as its target T1, FEV (Homo sapiens, UniProt Q99581 1-238).
T1 sequence: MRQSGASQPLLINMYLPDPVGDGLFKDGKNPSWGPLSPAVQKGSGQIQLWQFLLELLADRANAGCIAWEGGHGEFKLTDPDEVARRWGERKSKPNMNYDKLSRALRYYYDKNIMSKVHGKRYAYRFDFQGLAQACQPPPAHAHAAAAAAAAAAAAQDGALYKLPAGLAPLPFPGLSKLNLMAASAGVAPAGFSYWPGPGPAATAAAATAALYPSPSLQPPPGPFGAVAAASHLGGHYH
The following applies: protein: recombinant; tags: N-terminal GST; dsDNA, one strand shown. A digest of the protocol:
(§1)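 Binding signal is defined as a hexamer's read frequency for one factor over its frequency for the tag-only sample. To obtain reads, GST-fused human transcription factors were expressed in yeast, captured on glutathione beads, barcoded with DNA and pooled with that sample. Pools met 200 nmole of a 16-mer random double-stranded DNA library in Tris/NaCl/DTT/glycerol buffer for 30 min at room temperature before washing, 0.1% formaldehyde crosslinking, proximity ligation (BsaI/T4 ligase, 1 h, 37 °C), PCR and Illumina NextSeq500 sequencing.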

In the next experiment the target is ETV5 (Homo sapiens, UniProt P41161 1-510). The following applies: protein: recombinant; tags: N-terminal GST; dsDNA, one strand shown. A digest of the protocol: as §1
The next experiment deals with HSF1 (Homo sapiens, UniProt Q00613 1-529). The following applies: protein: recombinant; tags: N-terminal GST; chain copies: 3; dsDNA, one strand shown. The gist of the method:
as §1

In another experiment the target is T2, SPIC (Homo sapiens, UniProt Q8N5J4 1-248).
T2 sequence: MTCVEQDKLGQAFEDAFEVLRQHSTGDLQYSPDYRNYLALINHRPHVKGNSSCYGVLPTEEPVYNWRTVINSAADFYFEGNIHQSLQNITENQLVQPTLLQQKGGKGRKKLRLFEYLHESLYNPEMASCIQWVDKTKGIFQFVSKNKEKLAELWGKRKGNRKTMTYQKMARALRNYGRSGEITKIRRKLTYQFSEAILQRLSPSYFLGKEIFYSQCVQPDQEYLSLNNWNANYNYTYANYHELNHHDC
The following applies: protein: recombinant; tags: N-terminal GST; dsDNA, one strand shown. The gist of the method: as §1

For the next experiment, the target named is ELF4 (Homo sapiens, UniProt Q99607 1-663). The following applies: protein: recombinant; tags: N-terminal GST; dsDNA, one strand shown. The gist of the method: as §1
Another experiment concerns the target T3, ELK4 (Homo sapiens, UniProt P28324-2 1-405).
T3 sequence: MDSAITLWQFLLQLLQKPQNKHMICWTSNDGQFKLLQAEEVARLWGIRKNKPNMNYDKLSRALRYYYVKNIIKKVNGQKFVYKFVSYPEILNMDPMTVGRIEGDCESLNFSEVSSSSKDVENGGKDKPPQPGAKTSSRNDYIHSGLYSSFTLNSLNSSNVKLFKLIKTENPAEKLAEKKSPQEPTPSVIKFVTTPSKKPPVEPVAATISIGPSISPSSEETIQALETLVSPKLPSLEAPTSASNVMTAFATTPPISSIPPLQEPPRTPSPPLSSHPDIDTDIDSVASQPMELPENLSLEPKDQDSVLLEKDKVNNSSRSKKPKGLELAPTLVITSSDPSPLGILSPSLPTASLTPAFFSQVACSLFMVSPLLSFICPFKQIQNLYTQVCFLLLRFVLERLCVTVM
The following applies: protein: recombinant; tags: N-terminal GST; dsDNA, one strand shown. The gist of the method: as §1

In a further experiment the target is T4, ETV2 (Homo sapiens, UniProt O00321 1-342).
T4 sequence: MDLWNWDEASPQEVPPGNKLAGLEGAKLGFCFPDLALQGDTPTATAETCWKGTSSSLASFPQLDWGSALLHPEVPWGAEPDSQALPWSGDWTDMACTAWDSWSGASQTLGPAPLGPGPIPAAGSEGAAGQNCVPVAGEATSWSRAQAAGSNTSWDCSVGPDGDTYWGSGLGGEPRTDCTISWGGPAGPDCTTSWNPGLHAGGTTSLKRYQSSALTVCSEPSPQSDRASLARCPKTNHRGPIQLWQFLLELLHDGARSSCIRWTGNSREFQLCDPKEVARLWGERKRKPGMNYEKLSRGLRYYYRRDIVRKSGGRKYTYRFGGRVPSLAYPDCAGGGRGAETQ
The following applies: protein: recombinant; tags: N-terminal GST; dsDNA, one strand shown. A digest of the protocol: as §1

A further experiment deals with T5, ELF3 (Homo sapiens, UniProt P78545 1-371).
T5 sequence: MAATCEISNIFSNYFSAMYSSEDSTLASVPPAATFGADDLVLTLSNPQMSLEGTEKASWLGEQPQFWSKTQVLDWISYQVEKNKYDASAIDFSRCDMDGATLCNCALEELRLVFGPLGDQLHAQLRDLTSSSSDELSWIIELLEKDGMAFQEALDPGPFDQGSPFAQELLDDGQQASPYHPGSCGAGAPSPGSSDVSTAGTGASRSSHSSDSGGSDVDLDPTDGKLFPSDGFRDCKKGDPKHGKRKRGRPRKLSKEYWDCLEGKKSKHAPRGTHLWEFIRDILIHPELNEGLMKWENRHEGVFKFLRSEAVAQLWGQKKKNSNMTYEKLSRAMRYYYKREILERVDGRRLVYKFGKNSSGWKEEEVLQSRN
The following applies: protein: recombinant; tags: N-terminal GST; dsDNA, one strand shown. A digest of the protocol:
as §1

The target in another experiment is CRX (Homo sapiens, UniProt O43186 1-299). As to conditions: protein: recombinant; tags: N-terminal GST; dsDNA, one strand shown. A digest of the protocol:
as §1

The target in the next experiment is ETV1 (Homo sapiens, UniProt P50549 1-477). As to conditions: protein: recombinant; tags: N-terminal GST; dsDNA, one strand shown. The gist of the method: as §1
Another experiment concerns the target T6, ERF (Homo sapiens, UniProt P50548 1-548).
T6 sequence: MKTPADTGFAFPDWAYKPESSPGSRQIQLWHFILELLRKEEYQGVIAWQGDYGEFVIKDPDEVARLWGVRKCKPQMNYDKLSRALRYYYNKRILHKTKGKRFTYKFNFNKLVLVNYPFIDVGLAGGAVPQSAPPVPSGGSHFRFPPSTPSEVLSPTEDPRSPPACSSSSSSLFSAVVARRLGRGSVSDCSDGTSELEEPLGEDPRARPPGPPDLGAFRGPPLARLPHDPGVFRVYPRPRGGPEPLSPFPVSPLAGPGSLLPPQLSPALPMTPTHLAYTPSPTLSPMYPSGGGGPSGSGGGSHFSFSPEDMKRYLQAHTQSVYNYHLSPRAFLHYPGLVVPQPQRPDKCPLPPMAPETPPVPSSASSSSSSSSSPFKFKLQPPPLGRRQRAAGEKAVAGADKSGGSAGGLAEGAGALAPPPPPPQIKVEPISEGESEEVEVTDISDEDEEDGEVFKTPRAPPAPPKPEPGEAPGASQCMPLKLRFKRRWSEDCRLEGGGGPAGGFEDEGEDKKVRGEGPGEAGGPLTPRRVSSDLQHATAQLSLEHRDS
As to conditions: protein: recombinant; tags: N-terminal GST; dsDNA, one strand shown. A digest of the protocol: as §1

For another experiment, the target named is T7, ETV3L (Homo sapiens, UniProt Q6ZN32 1-361).
T7 sequence: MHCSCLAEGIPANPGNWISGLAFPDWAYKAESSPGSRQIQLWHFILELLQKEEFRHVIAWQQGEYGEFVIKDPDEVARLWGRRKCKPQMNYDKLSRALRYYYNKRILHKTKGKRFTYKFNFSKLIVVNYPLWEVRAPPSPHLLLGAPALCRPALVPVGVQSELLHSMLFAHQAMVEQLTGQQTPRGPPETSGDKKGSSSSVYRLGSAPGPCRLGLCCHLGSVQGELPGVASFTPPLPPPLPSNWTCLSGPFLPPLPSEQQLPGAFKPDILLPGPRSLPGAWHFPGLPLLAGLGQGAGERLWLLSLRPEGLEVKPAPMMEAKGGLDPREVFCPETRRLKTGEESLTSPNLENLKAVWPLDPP
As to conditions: protein: recombinant; tags: N-terminal GST; dsDNA, one strand shown. A digest of the protocol: as §1

Another experiment has as its target T8, ETS2 (Homo sapiens, UniProt P15036 1-469).
T8 sequence: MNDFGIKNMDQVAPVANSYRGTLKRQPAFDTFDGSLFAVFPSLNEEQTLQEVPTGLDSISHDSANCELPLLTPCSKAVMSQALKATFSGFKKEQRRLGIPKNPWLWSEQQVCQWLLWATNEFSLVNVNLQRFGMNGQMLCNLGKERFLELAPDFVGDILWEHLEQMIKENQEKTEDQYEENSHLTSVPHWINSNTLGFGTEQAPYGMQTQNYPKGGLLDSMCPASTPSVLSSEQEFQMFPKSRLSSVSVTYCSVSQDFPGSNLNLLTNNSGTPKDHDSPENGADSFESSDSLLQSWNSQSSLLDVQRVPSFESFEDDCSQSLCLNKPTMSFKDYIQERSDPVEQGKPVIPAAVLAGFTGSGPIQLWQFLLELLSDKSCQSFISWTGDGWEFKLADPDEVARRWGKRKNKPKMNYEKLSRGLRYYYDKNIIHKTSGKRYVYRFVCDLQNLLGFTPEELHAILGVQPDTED
The following applies: protein: recombinant; tags: N-terminal GST; dsDNA, one strand shown. The gist of the method:
as §1

The target of the next experiment is T9, SPDEF (Homo sapiens, UniProt O95238 1-335).
T9 sequence: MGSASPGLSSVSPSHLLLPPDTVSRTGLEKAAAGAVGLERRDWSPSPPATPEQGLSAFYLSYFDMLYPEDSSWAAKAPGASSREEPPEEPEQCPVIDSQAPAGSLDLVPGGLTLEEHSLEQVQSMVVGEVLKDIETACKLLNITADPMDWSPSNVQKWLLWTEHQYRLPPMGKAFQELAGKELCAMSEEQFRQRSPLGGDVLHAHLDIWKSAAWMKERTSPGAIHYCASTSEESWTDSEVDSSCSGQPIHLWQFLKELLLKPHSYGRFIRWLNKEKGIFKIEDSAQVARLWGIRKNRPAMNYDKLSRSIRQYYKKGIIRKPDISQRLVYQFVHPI
The following applies: protein: recombinant; tags: N-terminal GST; dsDNA, one strand shown. A digest of the protocol: as §1

The next experiment concerns the target T10, ETV7 (Homo sapiens, UniProt Q9Y603 1-341).
T10 sequence: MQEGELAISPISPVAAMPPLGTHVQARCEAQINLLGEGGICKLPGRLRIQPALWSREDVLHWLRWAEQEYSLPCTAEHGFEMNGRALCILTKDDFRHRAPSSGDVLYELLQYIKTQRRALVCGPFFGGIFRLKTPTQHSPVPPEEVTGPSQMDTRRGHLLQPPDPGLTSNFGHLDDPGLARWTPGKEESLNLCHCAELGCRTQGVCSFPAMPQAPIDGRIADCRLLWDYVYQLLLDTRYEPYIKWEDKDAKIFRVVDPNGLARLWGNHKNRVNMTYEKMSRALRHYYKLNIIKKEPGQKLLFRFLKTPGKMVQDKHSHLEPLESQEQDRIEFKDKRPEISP
The following applies: protein: recombinant; tags: N-terminal GST; dsDNA, one strand shown. A digest of the protocol:
as §1

A further experiment concerns the target T11, ELF5 (Homo sapiens, UniProt Q9UKW6-2 1-255).
T11 sequence: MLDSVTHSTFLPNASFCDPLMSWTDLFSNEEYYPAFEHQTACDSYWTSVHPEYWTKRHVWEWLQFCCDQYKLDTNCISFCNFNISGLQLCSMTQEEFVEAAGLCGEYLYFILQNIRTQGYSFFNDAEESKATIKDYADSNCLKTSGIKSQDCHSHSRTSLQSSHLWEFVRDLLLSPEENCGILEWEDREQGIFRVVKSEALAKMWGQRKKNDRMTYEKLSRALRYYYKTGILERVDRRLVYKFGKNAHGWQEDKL
The following applies: protein: recombinant; tags: N-terminal GST; dsDNA, one strand shown. A digest of the protocol: as §1

A further experiment addresses T12, ETV3 (Homo sapiens, UniProt P41162-2 1-143).
T12 sequence: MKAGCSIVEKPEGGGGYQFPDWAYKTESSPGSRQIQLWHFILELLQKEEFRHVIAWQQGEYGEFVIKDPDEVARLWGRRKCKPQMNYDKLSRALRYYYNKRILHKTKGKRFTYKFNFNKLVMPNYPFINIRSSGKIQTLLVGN
As to conditions: protein: recombinant; tags: N-terminal GST; dsDNA, one strand shown. The gist of the method: as §1

For another experiment, the target named is ETV6 (Homo sapiens, UniProt P41212 1-452). As to conditions: protein: recombinant; tags: N-terminal GST; dsDNA, one strand shown. The gist of the method:
as §1

Sequence of HSF1 (Q00613 whole entry): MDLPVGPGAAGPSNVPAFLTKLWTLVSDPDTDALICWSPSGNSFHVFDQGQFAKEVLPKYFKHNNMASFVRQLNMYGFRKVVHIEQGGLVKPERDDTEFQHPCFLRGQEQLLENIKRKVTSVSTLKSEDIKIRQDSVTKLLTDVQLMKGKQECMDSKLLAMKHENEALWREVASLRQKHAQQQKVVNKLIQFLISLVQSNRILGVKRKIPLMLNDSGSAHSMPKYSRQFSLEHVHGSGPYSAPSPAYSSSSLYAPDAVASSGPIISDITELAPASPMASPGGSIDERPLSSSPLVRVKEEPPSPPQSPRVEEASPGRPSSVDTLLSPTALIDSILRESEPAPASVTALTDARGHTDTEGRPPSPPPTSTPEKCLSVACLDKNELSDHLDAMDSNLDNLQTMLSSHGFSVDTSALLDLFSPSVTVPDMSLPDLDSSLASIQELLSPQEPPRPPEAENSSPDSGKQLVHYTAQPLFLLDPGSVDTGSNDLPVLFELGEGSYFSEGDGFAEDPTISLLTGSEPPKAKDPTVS
Sequence of ELF4 (Q99607 whole entry): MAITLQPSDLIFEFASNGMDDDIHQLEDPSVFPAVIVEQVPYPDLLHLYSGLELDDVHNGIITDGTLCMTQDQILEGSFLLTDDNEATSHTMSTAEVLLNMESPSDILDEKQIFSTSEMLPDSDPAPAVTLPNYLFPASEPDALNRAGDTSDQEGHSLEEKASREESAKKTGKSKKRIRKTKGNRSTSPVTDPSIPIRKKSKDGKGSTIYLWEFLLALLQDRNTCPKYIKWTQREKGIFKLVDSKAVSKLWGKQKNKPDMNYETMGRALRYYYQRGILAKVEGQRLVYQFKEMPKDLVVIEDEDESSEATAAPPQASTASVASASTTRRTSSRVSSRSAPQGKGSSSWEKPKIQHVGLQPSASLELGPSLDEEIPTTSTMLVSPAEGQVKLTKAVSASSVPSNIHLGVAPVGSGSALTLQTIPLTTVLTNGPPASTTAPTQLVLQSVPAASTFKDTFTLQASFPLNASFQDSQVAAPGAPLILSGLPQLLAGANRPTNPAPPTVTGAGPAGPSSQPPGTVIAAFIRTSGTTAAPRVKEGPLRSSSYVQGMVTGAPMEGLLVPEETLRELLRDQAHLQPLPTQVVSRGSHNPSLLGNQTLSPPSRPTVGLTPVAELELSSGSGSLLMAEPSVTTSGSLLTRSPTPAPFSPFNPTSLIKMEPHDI
Sequence of ETV1 (P50549 whole entry): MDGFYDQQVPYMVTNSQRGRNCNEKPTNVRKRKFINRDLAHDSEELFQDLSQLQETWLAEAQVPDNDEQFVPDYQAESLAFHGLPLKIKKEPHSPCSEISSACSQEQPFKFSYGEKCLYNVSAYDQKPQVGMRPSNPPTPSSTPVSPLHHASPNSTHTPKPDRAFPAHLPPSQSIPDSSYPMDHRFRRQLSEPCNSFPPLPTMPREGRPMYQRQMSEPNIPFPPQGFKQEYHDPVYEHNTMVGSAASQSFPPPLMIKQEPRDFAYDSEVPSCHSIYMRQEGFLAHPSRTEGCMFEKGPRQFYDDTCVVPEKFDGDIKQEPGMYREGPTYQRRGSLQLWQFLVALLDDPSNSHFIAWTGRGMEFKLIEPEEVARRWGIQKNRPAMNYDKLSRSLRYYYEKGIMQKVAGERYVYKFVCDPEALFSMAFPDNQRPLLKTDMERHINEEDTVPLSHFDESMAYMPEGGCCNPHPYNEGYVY
Sequence of CRX (O43186 whole entry): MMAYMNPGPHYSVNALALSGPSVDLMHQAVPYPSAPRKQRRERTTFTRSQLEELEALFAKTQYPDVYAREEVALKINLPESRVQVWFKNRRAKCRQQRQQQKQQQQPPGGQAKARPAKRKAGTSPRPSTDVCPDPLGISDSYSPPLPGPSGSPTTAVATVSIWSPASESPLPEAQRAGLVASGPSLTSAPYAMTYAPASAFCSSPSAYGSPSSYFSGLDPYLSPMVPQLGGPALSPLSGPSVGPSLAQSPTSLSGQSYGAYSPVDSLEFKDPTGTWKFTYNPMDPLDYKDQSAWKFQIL
Sequence of ETV5 (P41161 whole entry): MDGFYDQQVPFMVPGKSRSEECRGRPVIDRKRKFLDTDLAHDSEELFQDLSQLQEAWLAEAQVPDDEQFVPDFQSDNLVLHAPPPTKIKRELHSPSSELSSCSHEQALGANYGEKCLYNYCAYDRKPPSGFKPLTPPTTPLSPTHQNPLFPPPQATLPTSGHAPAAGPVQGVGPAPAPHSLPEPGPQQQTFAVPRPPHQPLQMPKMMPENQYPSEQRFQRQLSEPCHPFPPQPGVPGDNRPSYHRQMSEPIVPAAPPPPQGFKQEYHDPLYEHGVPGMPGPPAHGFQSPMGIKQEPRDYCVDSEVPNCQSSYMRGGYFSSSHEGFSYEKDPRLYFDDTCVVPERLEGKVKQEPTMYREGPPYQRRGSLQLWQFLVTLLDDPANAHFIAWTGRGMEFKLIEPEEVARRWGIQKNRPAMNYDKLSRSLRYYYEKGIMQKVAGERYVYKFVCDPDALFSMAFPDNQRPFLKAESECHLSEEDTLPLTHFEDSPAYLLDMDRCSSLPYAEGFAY
Sequence of ETV6 (P41212 whole entry): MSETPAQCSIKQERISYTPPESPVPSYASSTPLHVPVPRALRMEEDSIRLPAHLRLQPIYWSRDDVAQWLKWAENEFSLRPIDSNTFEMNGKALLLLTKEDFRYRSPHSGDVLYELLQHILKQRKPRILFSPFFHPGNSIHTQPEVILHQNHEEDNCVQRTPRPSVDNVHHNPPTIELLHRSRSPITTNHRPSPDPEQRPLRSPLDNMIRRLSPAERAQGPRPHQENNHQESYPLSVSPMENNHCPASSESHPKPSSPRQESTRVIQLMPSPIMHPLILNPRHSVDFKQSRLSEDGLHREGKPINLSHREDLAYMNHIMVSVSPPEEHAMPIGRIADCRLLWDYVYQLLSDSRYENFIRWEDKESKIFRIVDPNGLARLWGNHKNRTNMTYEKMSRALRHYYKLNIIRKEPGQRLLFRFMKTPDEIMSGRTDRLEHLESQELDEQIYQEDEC

Turning to TGTTCT, the binding signal with FEV was 1.28 fold enrichment (6-mer frequency, TF over GST control); in the experiment with ETV5 it was 1.32 fold enrichment (6-mer frequency, TF over GST control); with HSF1, 2.8 fold enrichment (6-mer frequency, TF over GST control); with SPIC, 1.45 fold enrichment (6-mer frequency, TF over GST control); with ELF4, 1.42 fold enrichment (6-mer frequency, TF over GST control); with ELK4, 1.3 fold enrichment (6-mer frequency, TF over GST control). In addition, the binding signal with ETV2 is 1.23 fold enrichment (6-mer frequency, TF over GST control); in the experiment with ELF3, 1.38 fold enrichment (6-mer frequency, TF over GST control); in the experiment with CRX, 1.45 fold enrichment (6-mer frequency, TF over GST control); in the experiment with ETV1 it was 1.39 fold enrichment (6-mer frequency, TF over GST control); with ERF, 1.39 fold enrichment (6-mer frequency, TF over GST control); with ETV3L it was 1.43 fold enrichment (6-mer frequency, TF over GST control). Further, the binding signal with ETS2 was 1.18 fold enrichment (6-mer frequency, TF over GST control); in the experiment with SPDEF it was 1.22 fold enrichment (6-mer frequency, TF over GST control); with ETV7, 1.22 fold enrichment (6-mer frequency, TF over GST control); in the experiment with ELF5, 1.37 fold enrichment (6-mer frequency, TF over GST control); with ETV3, 1.27 fold enrichment (6-mer frequency, TF over GST control); with ETV6, 1.37 fold enrichment (6-mer frequency, TF over GST control).
